About 83,000 compounds went through this panel and 20% of them were active in at least one assay; those are over-represented in the sample as a whole.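 Values shown are percent growth following 48 h exposure of cells in 96-well plates to a single concentration of compound; below 10 was considered active.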 A number with no mark means an inactive call. The source made the active and inactive calls.
The compounds below were run on MDA-MB-435 melanoma (assay: NCI-60 one-dose screen, 48 h (100 = growth as untreated, 0 = no growth, -100 = all killed)). Conditions: 10 µM unless noted.
For `OCC1C2C=CC(C2)C1CO` (centres undefined), the growth was 109%.
With `Fc1ccc(Cc2ccc(F)cc2)cc1` the growth was 114%.
Compound `O=c1ccc2cc3ccccc3cc2[nH]1` has a growth of 92.3%.
With `COc1ccc(-c2nn(-c3ccccc3)cc2/C=C/C(=O)OCc2cn(-c3ccc(F)c(Cl)c3)nn2)cc1` the growth was 65.3%.
For `COc1ccccc1N1CCN(CCn2c(=O)c3c(c4ccccc4n3C)n(C)c2=O)CC1`, the growth was 106%.
Compound `N=S(=O)(NC(=O)c1ccc(Cl)cc1Cl)c1ccc(Br)s1` (centres undefined) has a growth of 96.2%.
With `CCOC(=O)/C=C/C(=O)[C@H](CC(C)C)NC(=O)[C@H](Cc1ccccc1)NC(=O)OCc1ccccc1` the growth was 75.8%.
In the case of `COC1/C=C\OC2(C)Oc3c(C)c(O)c4c(O)c(c(CN(C)CCO)c(O)c4c3C2=O)NC(=O)/C(C)=C\C=C/C(C)C(O)C(C)C(O)C(C)C(OC(C)=O)C1C` (centres undefined), the growth is reported as 111%.
`COc1nc2c(cc1S(=O)(=O)c1ccccc1)CCc1c-2cnn1Cc1ccccc1` gave a growth of 58.9%.
Work on `O=S(=O)(NCCCNc1cc(-c2cn(-c3ccccc3)nc2-c2ccccc2)ccn1)c1ccc(C(F)(F)F)cc1` yielded a growth of 50%.
With `N#CC1=C(N)Oc2c(ccc3ccccc23)C1c1cccs1` (centres undefined) the growth was -31% (active).
In the case of `CCN(CC)CCCNc1cc(OC)cc2nc3cc(Cl)ccc3nc12`, the growth is reported as -90.4% (active).
Work on `O=C(CN1CCN(c2cc3c(cc2F)c(=O)c(C(=O)O)cn3C2CC2)CC1)Nc1nc(-c2ccc(Cl)cc2)cs1` yielded a growth of 25.2%.
In the case of `O=C1CC(c2nc3ccccc3[nH]2)CN1C1CCCCC1` (centres undefined), the growth is reported as 107%.
